PAFAH1B3 FP inh – PAFAH1B3 enzyme inhibitors, primary screen, biochemical, fluorescence polarization, human | recombinant PAFAH1B3, FP-rhodamine probe | AID 492972, 2010 | Platelet-activating factor acetylhydrolase IB subunit alpha1 (Homo sapiens), Q15102 | 0.28% of 340,000 active | inhibition, % at 3.39 µM;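 active = inhibition above the screen-wide average of all tested compounds plus 3 SD, cut at about 25% in these data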;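 note: 0% = enzyme with DMSO only and 100% = wells lacking PAFAH1B3 protein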
PAFAH1B2 FP inh – PAFAH1B2 enzyme inhibitors, primary screen, biochemical, fluorescence polarization, human | Platelet-activating factor acetylhydrolase IB subunit alpha2 (Homo sapiens), P68402 | recombinant PAFAH1B2, FP-rhodamine activity probe | inhibition, % at 3.39 µM | 1.2% of 340,000 active;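 active = inhibition above the mean of all tested compounds plus 3 SD, cut at about 24% in these data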;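 note: 0% = enzyme with DMSO and 100% = wells lacking PAFAH1B2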
Target sequence (P68402 whole entry, looked up): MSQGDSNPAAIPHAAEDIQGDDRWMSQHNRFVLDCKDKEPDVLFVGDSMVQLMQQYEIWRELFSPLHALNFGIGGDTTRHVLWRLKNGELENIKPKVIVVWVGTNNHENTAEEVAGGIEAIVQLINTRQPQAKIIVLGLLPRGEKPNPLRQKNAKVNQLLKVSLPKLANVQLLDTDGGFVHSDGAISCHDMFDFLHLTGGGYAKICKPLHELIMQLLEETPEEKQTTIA
PAFAH2 inh – PAFAH2 enzyme inhibitors, primary screen, biochemical, fluorescence polarization, human | recombinant PAFAH2, FP-rhodamine activity probe | 0.99% of 340,000 active | Platelet-activating factor acetylhydrolase 2, cytoplasmic (Homo sapiens), Q99487 | inhibition, % at 3.39 µM;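 active = inhibition above the mean over all tested compounds plus 3 SD, cut at about 30% in these data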;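 note: inhibitors block probe labeling of enzyme so polarization drops; 0% = enzyme with DMSO and 100% = wells lacking PAFAH2 protein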
Fam108B inh – mouse Fam108B serine hydrolase inhibitors, primary screen, counter-screen for RBBP9 inhibitor project, biochemical, fluorescence polarization; 0.33% of 300,000 active; inhibition, % at 9.51 µM; recombinant Fam108B, FP-Rh probe fluorescence polarization;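 active = inhibition above the screen mean inhibition plus 3 SD, computed separately per campaign, cut at about 18% in these data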;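 note: inhibitors lower polarization as less probe binds the enzyme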
pPAFAH FP inh – pPAFAH enzyme inhibitors, primary screen, biochemical, fluorescence polarization, human; 1.5% of 330,000 active; inhibition, % at 3.39 µM; recombinant pPAFAH, FP-rhodamine probe fluorescence polarization; Platelet-activating factor acetylhydrolase (Homo sapiens), Q13093;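 active = inhibition above the mean inhibition across the screen plus 3 SD, cut at about 25% in these data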;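 note: inhibitors block binding of the rhodamine activity-based probe so polarization drops; 0% = enzyme with DMSO and 100% = wells lacking pPAFAH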
PME-1 primary – PME-1 inhibitors via competitive probe labeling, primary screen, biochemical, fluorescence polarization, FP-Rh probe, HTS; recombinant PME-1; inhibition, % at 5.9 µM; 0.53% of 320,000 active; AID 2130, 2009;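 active = inhibition above the campaign mean of all compounds plus 3 SD, cut at about 26% in these data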;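 note: competitive labeling of PME-1 active site by serine hydrolase directed probe; 0% = PME-1 with DMSO and 100% = wells lacking PME-1 enzyme; inhibitors block probe labeling so polarization falls and inhibition rises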
Target sequence (Q9Y570 whole entry, looked up): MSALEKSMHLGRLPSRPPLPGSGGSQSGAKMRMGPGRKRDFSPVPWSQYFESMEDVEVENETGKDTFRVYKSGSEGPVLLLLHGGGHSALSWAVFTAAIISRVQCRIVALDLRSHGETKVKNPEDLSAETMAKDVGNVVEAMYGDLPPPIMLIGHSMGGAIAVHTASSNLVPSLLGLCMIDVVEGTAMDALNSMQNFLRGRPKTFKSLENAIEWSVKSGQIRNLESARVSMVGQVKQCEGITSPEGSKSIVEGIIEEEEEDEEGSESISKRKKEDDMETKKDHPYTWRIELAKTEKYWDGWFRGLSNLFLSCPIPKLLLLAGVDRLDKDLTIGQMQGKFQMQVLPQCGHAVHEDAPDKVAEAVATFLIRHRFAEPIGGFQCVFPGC
pPAFAH confirm – pPAFAH (PLA2G7) enzyme inhibitors, confirmation, biochemical, fluorescence polarization, human; inhibition, % at 3.39 µM; shares compounds with pPAFAH FP inh; 72% of 2,300 active; recombinant pPAFAH, FP-Rh probe fluorescence polarization;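 active = mean inhibition of the triplicate above the hit cutoff set for the earlier primary screen, cut at about 25% in these data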;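 note: 0% = enzyme with DMSO and 100% = wells lacking pPAFAH enzyme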
Active calls of the source: *; nt = no result given. Hits are enriched below; roughly 2.9% of the tested compounds scored in any of these assays.

SMILES	PAFAH1B3 FP inh	PAFAH1B2 FP inh	PAFAH2 inh	Fam108B inh	pPAFAH FP inh	PME-1 primary	pPAFAH confirm
O=C(Nc1ccc(S(=O)(=O)Nc2ccccc2)cc1)C1COc2ccccc2O1 (stereo unspecified)	6	-6	-7	-8	40*	-3	35*
O=C(COC(=O)Cc1ccccc1F)Nc1ccccc1[N+](=O)[O-]	14	8	8	nt	7	-1	nt
O=C(CN1CCN(S(=O)(=O)N2CCOCC2)CC1)Nc1cc(Cl)cc(Cl)c1	-2	6	4	1	7	5	nt
CN1CCS/C1=C/C=C1/SC(=S)N(Cc2ccccc2)C1=O	10	2	26	18	36*	14	27*
O=C(COC(=O)/C=C/c1ccc(S(=O)(=O)N2CCOCC2)cc1)NCc1ccc(Cl)cc1	1	4	15	0	11	2	nt
C[C@H]1CN([C@@H](C)CO)C(=O)c2cccc(NS(=O)(=O)c3ccc(F)cc3)c2O[C@H]1CN(C)Cc1ccc(Cl)c(Cl)c1	-4	3	2	nt	37*	nt	46*
CS(=O)(=O)N1CCC(Oc2cccc(C(=O)NCCCOc3cccnc3)c2)CC1	6	4	0	2	-2	2	nt
O=C(NCCC1=CCCCC1)Nc1ccc2nsnc2c1	5	15	0	0	-1	-7	nt
CC(=O)Oc1ccc(/C=C(\NC(=O)c2ccco2)C(=O)NCc2ccco2)cc1	3	2	9	1	-1	-3	nt
CC(=O)c1cccc(-c2ccc3c(=O)[nH]c(Nc4ccccc4)cc3c2)c1	52*	13	23	16	48*	21	28*
COc1ccccc1NC(=O)COC(=O)c1ccc([N+](=O)[O-])s1	26*	12	38*	5	37*	-1	6
O=C(N/N=C/c1ccc(O)c(O)c1O)/C(=C/c1ccc([N+](=O)[O-])cc1)NC(=O)c1ccccc1	16	8	11	8	38*	9	47*
NN1C(=O)/C(=C\c2ccco2)SC1=S	nt	nt	nt	5	42*	0	2
O=C(NCCCNC(=O)c1ccccc1)c1ccccc1	nt	nt	nt	3	3	3	nt
CCCCn1c(SCC(=O)c2ccc(O)c(O)c2)nc2ccsc2c1=O	2	15	28	7	42*	15	88*
O=C(c1cc2c(F)cccc2s1)N1CCCC1	5	0	14	-3	7	4	nt
COc1ccc(S(=O)(=O)CC(=O)c2cc3cc(Br)ccc3oc2=O)cc1	8	18	17	-2	37*	3	33*
Cc1ccc2ncnc(NCCC(=O)O)c2c1	9	3	5	-1	-4	0	nt
O=c1oc2c(CN3CCCCC3)c(O)ccc2c2c1CCCC2	-5	-1	0	10	38*	3	5
COc1ccc(CNC(=O)CN2C(=O)NC3(CCCCCC3)C2=O)cc1	6	5	0	nt	61*	nt	5
O=C(CCN1C(=O)/C(=C\c2ccccc2F)SC1=S)Nc1ccc(C(=O)O)c(O)c1	5	6	11	1	20	3	nt
CCOC(=O)c1c(C)[nH]c(C(=O)OCC(=O)Nc2cc(Cl)ccc2OC)c1C	3	0	-9	-8	0	-4	nt
CN(C)C(=O)c1ccc(NC(=O)COC(=O)C2(c3ccccc3)CCCC2)cc1	3	23	7	nt	-5	nt	nt
Brc1ccc2c(c1)OCCOCCOc1cc(Br)ccc1OCCOCCOCCO2	5	6	2	-3	68*	-1	60*
O=C1CC2(CCN(C(=O)C3CC(=O)N(c4ccccc4)C3)CC2)Oc2ccccc21 (stereo unspecified)	0	-1	17	0	1	-2	nt
SMILES	PAFAH1B3 FP inh	PAFAH1B2 FP inh	PAFAH2 inh	Fam108B inh	pPAFAH FP inh	PME-1 primary	pPAFAH confirm
Nc1nc(NCCO)nc(NCc2ccccc2)c1[N+](=O)[O-]	2	8	0	7	4	6	nt
Cc1nc2ccccc2c(=O)n1/N=C/c1ccc(O)c(O)c1O	27*	7	46*	9	87*	-8	47*
Cc1cccc(NC(=O)CN2CCN(C(=O)CNC(=O)Cc3cccc4ccccc34)CC2)c1C	6	3	3	nt	48*	3	4
O=C(NNC(=O)c1cc2ccccc2cc1O)Nc1ccccc1F	14	3	2	4	65*	15	37*
Cc1ccc(C(=O)NC(Cc2ccccc2C(F)(F)F)C(=O)O)cc1 (stereo unspecified)	6	4	1	nt	4	nt	nt
O=C(NN=C1CCCCCC1)c1cc2ccccc2cc1O	9	6	5	2	58*	17	11
O=C(NC1CCCC1)c1cccc(S(=O)(=O)N2CCOCC2)c1	13	2	0	nt	0	-1	nt
CCOC(=O)CN(C(=O)COc1ccc2c(C)cc(=O)oc2c1)c1ccc(OCC)cc1	-4	0	0	-3	3	2	nt
CC(=O)N1CCC(=NNC(=O)c2cc3ccccc3cc2O)CC1	14	6	12	6	44*	19	6
N#CCCn1cc(/C=C/C(=O)O)c(-c2ccc(F)cc2)n1	-2	1	1	4	-6	6	nt
CC12CCC(=O)N1C(C(=O)Nc1nnc(SCc3ccc(F)cc3)s1)CS2 (stereo unspecified)	8	10	8	-6	16	-1	nt
Clc1ccc(-c2nnc(N3CCCC3)nn2)cc1	2	-1	-2	1	50*	7	7
O=C1NN(c2ccc(F)c(Cl)c2)C(=O)/C1=C\c1cccc(OC(=O)c2cccs2)c1	12	42*	34*	17	40*	1	41*
Nc1ccc(Nc2ccccc2)c(S(=O)(=O)O)c1	9	4	18	9	60*	-5	8
Cc1cc(/C=C2\SC(=S)NC2=O)c(C)n1C	17	7	23	-2	39*	-7	7
CCOC(=O)CCCn1ccc2cc(S(=O)(=O)N3CCCC3)ccc21	9	0	3	-1	7	1	nt
O=C(c1ccc2c(=O)n3c(nc2c1)CCC3)N1CCN(S(=O)(=O)c2cccc(F)c2)CC1	2	0	-4	-4	-3	-1	nt
O=C(Nc1nc2ccsc2c(=O)s1)C1CCC1	nt	nt	nt	2	36*	-5	1
CCOC(=O)Cc1cc(=O)n2[nH]c(-c3ccccc3)c(-c3ccccc3)c2n1	-18	-5	-4	-1	43*	0	19
O=C(N/N=C/c1cc([N+](=O)[O-])ccc1O)c1cccc2cc[nH]c12	-9	-3	24	8	61*	-5	52*

Bioassay records deposited in PubChem BioAssay by The Scripps Research Institute Molecular Screening Center.
